Data as given in PubChem BioAssay AID1578 (Sanford-Burnham Center for Chemical Genomics, 2009).
Hit rate of the full screen: of about 290,000 compounds, about 3,000 (1%) were called active. The sample holds actives, similar compounds and a random draw of the others, so the mix is not that of the screen. Unmarked numbers belong to inactive results. Rule as the data show it: active = inhibition mostly above about 36% (no sharp cut-off); inactive = mostly below about 34%.

Experiment: NOD1 signaling inhibitors, primary screen, cell-based, luminescence, uHTS (AID 1578);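 also: HEK-293T reporter cells stimulated with the NOD1 agonist gamma-tri-DAP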
Settings: NOD1-driven NF-kB luciferase reporter cells, at 4 µM, stronger effect = higher value

Compound | inhibition
CC(=O)NC1CC2CCC(C1)N2Cc1ccc(C)cc1 (stereo not drawn) | -106%
COc1ccc(OCCOc2ccccc2[N+](=O)[O-])cc1 | -19.1%
O=C(NCc1cccnc1)c1ccc(-c2ccccc2[N+](=O)[O-])o1 | -24.4%
O=C(CN1CCOCC1)N/N=C/c1ccc(-c2cccc(Cl)c2Cl)o1 | -9.3%
O=C(c1cc2ccccc2oc1=O)N(Cc1ccccc1)Cc1ccc2c(c1)OCO2 | 50.1% (active)
CCc1cc2c(=O)[nH]c(-c3ccncc3)nc2s1 | 29.8%
COc1ccccc1C(=O)Nc1ccc2c(c1)CCCN2C(=O)c1cccs1 | -18.3%
COc1cccc2sc(Nc3nnc(-c4ccc(F)cc4)o3)nc12 | -29.8%
COc1cccc(Nc2nc(N)nc(CCl)n2)c1 | -7.5%
CC(=O)c1ccc(C(=O)N2CCCC(CO)(Cc3ccccc3C)C2)s1 (stereo not drawn) | -39%
O=C(CSc1nc2ccccc2[nH]1)N1CCN(c2ccccc2)CC1 | -37.6%
Cc1nc2c3cc(Cl)ccc3n(CCN3CCCCC3)c2s1 | -5.1%
COc1cc2ncnc(NCc3cc(F)ccc3F)c2cc1OC | 0.3%
COc1ccc(N/N=C(\C#N)C(N)=O)cc1 | -41.5%
COc1ccc(OCc2cccc(C(=O)Nn3cc([N+](=O)[O-])cn3)c2)cc1 | 50.9% (active)
Cc1cc(NC(=O)c2cccnc2)ccc1NC(=O)c1ccco1 | -65.2%
Cc1ccccc1NC(=O)c1ccc2nccnc2c1 | -15.6%
O=C(c1ccc(-c2ccccc2)cc1)N1CCN(c2nc3ccccc3o2)CC1 | 35.5% (active)
COc1ccc(CCNC(=S)Nc2cccc(C)c2C)cc1 | -19.9%
Cc1cccc(-n2ncc3c2CCCC3NC(=O)C2CCOCC2)c1C (stereo not drawn) | 9.8%
Cc1csc(CNC(=O)c2ccc(OC3CCN(CCc4ccccc4)CC3)cc2)n1 | -16.3%
CC1=C(C(=O)OCc2ccccc2)C(c2ccccc2Cl)NC(=O)N1CCCC(=O)O (stereo not drawn) | 17.1%
Cc1cccc(N2CCN(C(=O)c3cc(S(=O)(=O)N4CCOCC4)cn3C)CC2C)c1 (stereo not drawn) | -17.7%
COc1ccc(Cc2nnc(NC(=O)C(C)(C)C)s2)cc1 | -7.8%

Compound | inhibition
CCOC(=S)SCc1cn2ccc(C)cc2n1 | 8.3%
COC(=O)COc1ccc2c(-c3ccc(OC)cc3)cc(=O)oc2c1 | 1.6%
C(=C\c1ccc2ccccc2n1)/c1ccccc1 | 0%
Cc1[nH]n(-c2ccccc2)c(=O)c1C(=O)c1ccccc1 | -3.5%
CCN(CC)CCCNC(=O)C1c2ccccc2C(=O)N(C)C1c1ccc(OC)cc1 (stereo not drawn) | 99.8% (active)
COc1ccccc1NC(=O)C(=O)N/N=C/c1cccs1 | -36%
C[n+]1c2n(c3ccccc31)N=C(c1ccc(-c3ccccc3)cc1)CS2 | 43.5%
COc1ccc2nc(Nc3nc(CSc4nc5ccccc5[nH]4)cc(=O)[nH]3)nc(C)c2c1 | -25.6%
C/C(=N\O)c1ncc(C(F)(F)F)cc1Cl | -23.5%
Cc1cc(C)c(C#N)c(SCC(=O)N2CCCCC2)n1 | -5.5%
CC(C)C[C@H](NC(=O)N1CCn2c1nc1ccccc12)C(=O)N[C@@H](C(=O)O)c1ccccc1 | -6%
CC(=O)N(C(C)=O)c1ncnc2c1c(-c1ccc(Cl)cc1)nn2C(C)(C)C | 71.2% (active)
Cc1sc(NC(=O)c2ccccc2)c(C#N)c1-c1ccccc1 | -17.1%
COc1cccc(OC)c1C(=O)Nc1cc(C)nn1-c1nc2ccccc2[nH]1 | -24.9%
CCOc1ccc(S(=O)(=O)N(CC)CC(=O)N2CCOCC2)cc1C | -22.7%
CC(=O)Nc1ccc(NC(=O)Cc2ccc(-c3ccccc3)cc2)cc1 | -16.2%
FC(F)(F)c1cnc(Sc2nnc(-c3cccs3)n2CC2CCCO2)c(Cl)c1 (stereo not drawn) | -14.9%
O=C(CCCC1=NS(=O)(=O)c2ccccc2N1)Nc1ccccc1 | -7.6%
Nn1cc(-c2ccccc2)nc1SCC(=O)Nc1cccc(S(N)(=O)=O)c1 | 3.3%
O=C(CCCSc1ccc(Cl)cc1)Nc1ccccc1O | 59.4% (active)
Nc1ccc(NC2C[C@@H](C(=O)O)NC2=O)cc1 (stereo partly drawn) | -25.3%
CN(Cc1cccs1)c1nc(-c2cccnc2)nc2ccccc12 | -37.4%
CCOc1ccc(CCNC(=O)C2CCC(=O)N2C2CCCCC2)cc1OCC (stereo not drawn) | 6%
O=C(O)CCCCCN1C(=O)C2CCCCC2C1=O (stereo not drawn) | -26.7%

Compound | inhibition
CC(=O)c1c(C(C)=O)c(C)n(-c2cccc([N+](=O)[O-])c2)c1C | -27.2%
O=c1[nH]c2ccc(NC(=S)NC3CCCCC3)cc2[nH]1 | 0.4%
O=C(Nc1ccncc1)c1c(F)c(F)c(F)c(F)c1F | 11%
COc1ccc(-n2c(Cc3cccn3C)nnc2SCC(=O)Nc2ccc(C)c(Cl)c2)cc1 | 75.8% (active)
O=C(C1=NN[C@@H]2C(=O)N(c3cccc(C(F)(F)F)c3)C(=O)[C@H]12)c1ccc2ccccc2n1 | 87.5% (active)
O=C1CCc2cc(S(=O)(=O)N3CCN(c4cccc(C(F)(F)F)c4)CC3)ccc2N1 | -6.5%
CN1CCN(S(=O)(=O)c2cccc(C(=O)N(c3ccccn3)C3CCCCC3)c2)CC1 | -0.4%
CC(C)c1cc(C(=O)O)on1 | -10.1%
CC(=O)Nc1ccc(NC2=Nc3ccccc3N3C2=Nc2c(c(C)nn2-c2ccccc2)C3c2ccccc2)cc1 (stereo not drawn) | 99% (active)
CCc1ccc(NC(=S)N2CCN(S(=O)(=O)c3ccccc3)CC2)cc1 | -13.5%
Nc1nonc1C(=O)N/N=C/c1ccc(Br)o1 | -6%
O=C1c2ccc(Oc3ccc([N+](=O)[O-])cc3)cc2C(=O)N1CCO | -16.9%
COc1ccc(-n2ncc3c(N4CCCCC4)ncnc32)cc1 | 87% (active)
N#C/C(=C\c1ccc([N+](=O)[O-])cc1)c1nc(C2CC2)cs1 | -14.9%
CCCNC(=O)c1n[nH]c(=O)c2ccccc12 | -12.4%
O=[N+]([O-])c1cccc(-c2nc3ccccc3s/c2=N/O)c1 | 2.3%
O=C(/C=C/Nc1ccc(F)cc1F)c1ccco1 | -11.6%
O=C(NC(=O)N1CCCCC1)c1ccccc1 | -30.9%
COc1ccccc1CNC(=O)C1CCN(C(=O)c2sccc2-n2cccc2)CC1 | -18.4%
c1ccc(-n2ncc3c(N4CCC5(CC4)OCCO5)ncnc32)cc1 | -67%
CC(C)CCN1CCN(Cc2cccn2-c2nccs2)CC1CCO (stereo not drawn) | -20.1%
O=C(NCCCCCCNC(=O)OC1CCS(=O)(=O)C1)OC1CCS(=O)(=O)C1 (stereo not drawn) | 9.3%
Cc1cc(C(F)(F)F)nn1CC(=O)NNC(=S)NCC(C)C | -1.1%
CCOC(=O)/C(=N\Nc1ccccc1)S(=O)(=O)c1ccccc1 | 0.6%

Compound | inhibition
COC(=O)c1ccc(C(=O)OC)c(NC2=NS(=O)(=O)c3ccccc32)c1 | -20.3%
O=[N+]([O-])c1ccc(Sc2n[nH]c(-c3ccncc3)n2)nc1 | -10.2%
COc1ccc2c(c1)C(C)=CC(C)(C)N2S(=O)(=O)c1ccc(NC(C)=O)cc1 | 31.4%
Cc1scc(C(=O)Nn2cnnc2)c1-c1ccccc1 | -12.5%
COc1ccc(NC(=O)C2CC(=O)OC2c2ccccc2)cc1 (stereo not drawn) | -23.5%
CCCCc1nc(NCCO)c(C#N)c2c1CCCC2 | -8.5%
CC(C)On1c(SCC(=O)N(C)C)nc2ccccc2c1=O | -1.8%
O=C(NC1=NCCS1)C1COc2ccccc2O1 (stereo not drawn) | 82.7% (active)
Cn1c(=O)c2c(nc(N/N=C/c3ccc(OC(=O)c4ccco4)cc3)n2Cc2ccc(F)cc2)n(C)c1=O | 33.2%
Nc1nc(-c2ccccc2)c(C(=O)Nc2ccccc2)s1 | -28.9%
Cc1ccc(S(=O)(=O)N/N=C/c2c[nH]c3ccccc23)cc1 | 62.4% (active)
Cc1ccc(C(=O)NS(=O)(=O)c2ccccc2)cc1 | -46.6%
CC(=O)Nc1ccc(S(=O)(=O)N2CCN(c3ncccn3)CC2)cc1 | -2%
CSc1ccc(/C=N/NC(=O)CNc2ccc3ccccc3c2)cc1 | -16.8%
CC(C)(C)CC(=O)Nc1cc(S(=O)(=O)N2CCCCCC2)ccc1Cl | -3.6%
CCCCOc1ccc(CSc2nc(C)[nH]c2[N+](=O)[O-])cc1[N+](=O)[O-] | 39.8% (active)
COc1ccc(N=CC2=C(O)c3ccccc3C2=O)cc1 | 52.5%
O=C(Nc1cccc(Cl)c1)c1cc(N=Nc2ccc([N+](=O)[O-])cc2Cl)ccc1O | 95.3% (active)
Cc1nnc(SCC(=O)NNC(=O)c2ccc(Br)cc2)n1C | -33.3%
COc1cccc(CNc2ncn[nH]2)c1OCc1ccc(F)cc1 | -21.2%
Cc1cccc2cc3c(N)c(C(=O)N4CCOCC4)sc3nc12 | -5%
